# Measurements from paper PMC4336329 (PLoS ONE, 2015).
# In all, about 310,000 compounds went through this assay and about 14,000 (4.5%) showed an effect of 50% or more. Effects have a minus sign here. Shown is part of a subset that was picked to be rich in strong results.
# Target: human ether-à-go-go-related gene (hERG) potassium channel (human, UniProt Q12809)
# Assay: primary screen, population patch clamp on CHO cells stably expressing hERG; higher = less effect of the substance
# 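Also: peak tail current of the secondary pulse compared with the same well before compound.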
# human ether-à-go-go-related gene (hERG) potassium channel, sequence (Q12809 whole entry, looked up): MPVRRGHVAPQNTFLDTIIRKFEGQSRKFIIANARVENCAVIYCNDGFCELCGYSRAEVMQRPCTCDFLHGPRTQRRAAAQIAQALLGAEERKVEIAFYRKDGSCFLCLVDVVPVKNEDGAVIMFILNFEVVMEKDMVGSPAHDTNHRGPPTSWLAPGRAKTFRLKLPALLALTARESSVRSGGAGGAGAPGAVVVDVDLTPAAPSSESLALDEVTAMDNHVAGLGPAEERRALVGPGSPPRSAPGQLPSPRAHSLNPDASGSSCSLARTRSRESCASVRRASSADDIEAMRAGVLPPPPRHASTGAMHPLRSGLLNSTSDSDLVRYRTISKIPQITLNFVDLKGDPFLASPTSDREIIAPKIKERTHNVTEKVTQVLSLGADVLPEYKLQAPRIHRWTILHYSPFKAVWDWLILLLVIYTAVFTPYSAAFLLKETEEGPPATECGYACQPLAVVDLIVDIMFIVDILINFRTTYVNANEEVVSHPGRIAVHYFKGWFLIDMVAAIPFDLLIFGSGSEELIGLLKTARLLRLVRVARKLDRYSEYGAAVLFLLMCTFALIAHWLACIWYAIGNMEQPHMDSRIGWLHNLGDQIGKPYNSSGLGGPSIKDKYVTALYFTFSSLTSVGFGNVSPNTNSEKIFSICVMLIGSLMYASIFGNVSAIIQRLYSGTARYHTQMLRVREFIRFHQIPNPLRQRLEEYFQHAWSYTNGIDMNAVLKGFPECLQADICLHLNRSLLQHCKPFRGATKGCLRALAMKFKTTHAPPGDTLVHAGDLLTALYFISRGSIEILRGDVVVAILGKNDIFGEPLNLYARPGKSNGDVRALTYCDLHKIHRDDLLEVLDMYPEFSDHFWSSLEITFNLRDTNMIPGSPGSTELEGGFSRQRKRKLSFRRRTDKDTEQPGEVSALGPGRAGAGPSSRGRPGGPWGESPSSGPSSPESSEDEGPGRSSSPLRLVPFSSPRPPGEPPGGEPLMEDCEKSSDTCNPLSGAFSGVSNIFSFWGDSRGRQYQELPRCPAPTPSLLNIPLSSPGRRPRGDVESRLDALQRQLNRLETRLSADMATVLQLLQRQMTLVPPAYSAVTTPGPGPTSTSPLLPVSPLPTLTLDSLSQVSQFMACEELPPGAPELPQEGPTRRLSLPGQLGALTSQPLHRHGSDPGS
row,SMILES,"hERG current change (%, negative = inhibition) at 10uM"
1,COc1ccc(NC(=O)c2ccc(CN3CCN(c4ccccc4)CC3)cc2)cc1,-9.47%
2,CCc1ccc(OCC(O)CN2CCC(CN3C(=O)c4cccc5cccc(c45)C3=O)CC2)cc1.Cl (stereo not drawn),-41.1%
3,COc1ccc(Br)cc1C(=O)N/N=C/c1cccnc1,-8.72%
4,COc1ccccc1C(=O)NCC(=O)NNC(=O)C1COc2ccccc2O1 (stereo not drawn),2.49%
5,COc1cc(/C=N/n2cnnc2)ccc1OC(=O)c1ccncc1,8%
6,CN1CCN(NC(=O)c2cc(-c3ccccn3)nc3ccccc23)CC1,14%
7,CCOc1ccc(NC(=O)C2CCCN(c3nn4c(=O)cc(C)nc4s3)C2)cc1 (stereo not drawn),-7.14%
8,O=C(CSc1nnc2ncccn12)Nc1cccc2ccccc12,5.09%
9,c1ccc(Cn2c(CN3CCCC3)nc3ccccc32)cc1,-64.6%
10,CCOc1ccc(CCNC(=O)CSc2cc(=O)n(C)c3cc(Cl)ccc23)cc1OCC,-3.7%
11,CNC(=O)C1CCN(S(=O)(=O)c2c(C)noc2/C=C/c2cccc(C)c2)CC1,10.2%
12,COc1ccc(NC(=O)CCCCCN2C(=O)CCC2=O)cc1Cl,-2.22%
13,COCCCNc1nc2nonc2nc1N1CCN(C2CCCC2)CC1,-20.2%
14,N#Cc1nc(-c2ccco2)oc1N1CCCC1,-11.1%
15,Cn1nnnc1SCC(=O)Nc1ccc(N2CCOCC2)cc1,5.57%
16,COc1ccccc1/C=C/CN1CCC(CO)(Cc2ccccc2)CC1,-37.9%
17,CN(C)C(=O)CSc1ccc(S(=O)(=O)N2CCOCC2)cn1,10.6%
18,N/C(=N\OC(=O)/C=C/c1ccc(Br)cc1)c1ccccn1,-6.37%
19,Cc1nnc(SCc2ccccc2)nc1/C=C/NOCc1ccc(Cl)cc1Cl,13.9%
20,CCOc1cccc(=[NH+]C2CCCCC2)c2c(C)[nH]c(C)c12.[O-][Cl+3]([O-])([O-])[O-],-70.3%
21,COc1ccc(CN(C(=O)c2cccs2)c2nccs2)cc1OC,-10.9%

row,SMILES,"hERG current change (%, negative = inhibition) at 10uM"
1,COc1cc(C(=O)NC(C)c2ccc3ccccc3c2)cc(Cl)c1O (stereo not drawn),4.57%
2,CCOC(=O)C1=C(CN2CCCCCC2)NC(=O)NC1c1ccc2c(c1)OCO2 (stereo not drawn),-48.2%
3,O=C(CN1CCN(C(=O)c2cccc(S(=O)(=O)N3CCCC3)c2)CC1)Nc1ccc(F)cc1,-61.7%
4,O=C(CSc1nc(C(F)(F)F)cc(=O)[nH]1)N1CCCC1,19%
5,CCS(=O)(=O)Nc1cccc(C2=NN(S(C)(=O)=O)C(c3cccs3)C2)c1 (stereo not drawn),-11.1%
6,CCn1c(-c2ccccc2)c[nH]c1=S,15.4%
7,O=C(COc1ccc2ccccc2c1)N1CCN(C(=O)c2ccco2)CC1,-61.7%
8,CCOC(=O)C1=C(CC)Nc2ccccc2N=C1NC(=O)Nc1ccccc1OC,13.8%
9,COc1cc(C(=O)N2CCC(n3cnc4cc(F)ccc43)CC2)cc(OC)c1OC,-56.9%
10,CC(=O)c1ccccc1C(=O)N(C)C1CCCN(Cc2ccccc2F)C1 (stereo not drawn),15.2%
11,CCCCNC(=O)NS(=O)(=O)c1ccc(NC(=O)CCC(=O)c2cccs2)cc1,23.1%
12,CC(C)NC(=O)/C(=C\c1cccc([N+](=O)[O-])c1)NC(=O)c1ccccc1,-18.1%
13,CCOc1ccc(C(=O)NC(C(=O)NCC(c2cccs2)N(C)C)C(C)C)cc1 (stereo not drawn),-19.8%
14,O=C(Nc1cccc(Br)c1)c1ccc(CN2CCc3ccccc3C2)cc1,-1.55%
15,CCN1CCN(c2ccc([N+](=O)[O-])cc2S(=O)(=O)N2CCOCC2)CC1,-43.9%
16,CCNC(=S)N1CCN(C(=O)c2ccco2)CC1,5.8%
17,CCOc1ccc(C(=O)N2CCC3(CC2)NCCc2[nH]cnc23)cc1,-70.1%
18,CC1(C)Cc2c(cnn2-c2ccc(F)cc2)C(NC(=O)CCCN2CCCCC2=O)C1 (stereo not drawn),2.89%
19,O=C(Nc1ccc(Oc2cccnc2)cc1)C1CCCCN1Cc1ccc(CO)o1 (stereo not drawn),1.59%
20,CCOC(=O)c1c(C)n(-c2ccc(C)cc2)c2ccc(O)c(CN(C)C)c12.Cl,-74.2%
21,COc1ccc(-c2nnc(SCc3nnc(-c4cccs4)o3)n2CC2CCCO2)cc1 (stereo not drawn),-32%

row,SMILES,"hERG current change (%, negative = inhibition) at 10uM"
1,Cc1ccc2c(c1)C1CN(C)CCC1N2C(=O)COc1ccccc1F (stereo not drawn),-4.18%
2,CC(C)Cc1nnc(NC(=O)CCC(=O)N2CCN(c3ccccc3)CC2)s1,13.2%
3,Cc1nc2ccccc2n1C1CCN(C(=O)Nc2ccccc2)CC1,-60.5%
4,COc1cc(CN2CCCC(C(=O)c3ccc(SC)cc3)C2)cc(Cl)c1O (stereo not drawn),-72.8%
5,CC(NC(=O)/C(=C\c1cccc([N+](=O)[O-])c1)NC(=O)c1ccco1)C(=O)O (stereo not drawn),39.2%
6,CSc1nc(Cc2ccccc2)nc2ccccc12,22.9%
7,CC(C)C(=O)OCC(=O)Nc1ccc(N=Nc2ccccc2)cc1,4.2%
8,COc1ccc(-c2nc3ccc([N+](=O)[O-])cc3[nH]2)cc1,13.5%
9,CC(CCc1ccccc1)NC(=O)Cc1ccccc1 (stereo not drawn),2.65%
10,COc1ccc(NC(=O)c2csc3c2CCCCC3)c(OC)c1,-6.93%
11,CCCCCn1c(=O)c(F)cn(Cc2ccc(OC)c([N+](=O)[O-])c2)c1=O,-56.6%
12,O=C(NCCC(c1ccccc1)c1ccccc1)c1cccs1,-14.2%
13,CS(=O)(=O)c1ccc2nc(NC(=O)C3CC(=O)N(c4ccccc4)C3)sc2c1 (stereo not drawn),-4.25%
14,O=C(c1cccs1)N1CCN(c2ccc([N+](=O)[O-])cc2F)CC1,-56.8%
15,CCCC(=O)N1CCN(c2nc3ccccc3s2)CC1,-24.7%
16,CCOc1ccc(NC(=O)CN(C)C(=O)c2cc(-c3ccc(OC)cc3)nc3ccccc23)cc1OCC,-2.15%
17,CN(Cc1cc2ccccc2[nH]c1=O)C(=O)C1CCCCC1,-71.6%
18,COCCCN(C(=O)c1cc(C)oc1C)c1c(N)n(CC(C)C)c(=O)[nH]c1=O,7.78%
19,CC(C)(C)NC(=O)c1ccc(NC(=O)c2ccccc2-c2ccccc2C(=O)O)cc1,25.2%
20,Cc1ccccc1OCC(=O)N1CCC2(CC1)CC(=O)c1ccccc1O2,-57.5%
21,N/C(Cc1ccc([N+](=O)[O-])cc1)=N\OC(=O)c1ccc(Br)cc1,-41.5%

row,SMILES,"hERG current change (%, negative = inhibition) at 10uM"
1,Cc1cnc(C(=O)OCC(=O)N2CCN(C(=O)c3ccco3)CC2)cn1,-8.85%
2,O=C(c1ccc2c(c1)OCO2)C1CCCN(C2CCN(CCc3ccccc3)CC2)C1 (stereo not drawn),-69.3%
3,COc1ccc(C(=O)C2CCCN(C3Cc4ccccc4C3)C2)c(OC)c1 (stereo not drawn),-76.5%
4,O=C(CSc1nc2nccnc2c(=O)n1Cc1cccs1)Nc1ccccc1F,-69.1%
5,C#Cc1ccc(CN2CCN(CCc3ccccc3)C(CCO)C2)cc1 (stereo not drawn),-58.8%
6,Cc1ccc(C(=O)N/C(=C\c2cccs2)C(=O)NCc2cccnc2)cc1,-58%
7,O=C(CSc1nnc2scc(-c3ccccc3)n12)N1CCN(Cc2ccccc2)CC1,-41.8%
8,COc1ccccc1NC(=O)c1ccc([N+](=O)[O-])cc1[N+](=O)[O-],-19.6%
9,CC(=O)Nc1ccccc1C(F)(F)F,21.2%
10,COc1cccc(-c2cc(C(=O)N3CCN(C(=O)c4ccco4)CC3)on2)c1,-13.9%
11,CC(C)=NN1C(c2nonc2N)=NOC1(C)C,6.47%
12,Cc1cccc(C(=O)N2CCN(Cc3nc4sc5c(c4c(=O)[nH]3)CCCC5)CC2)c1,-58.4%
13,COCCCNC(=S)Nc1ccc(C)cc1[N+](=O)[O-],1.51%
14,CCCCn1c(CN2CCN(C(=O)OCC)CC2)nc2c1c(=O)[nH]c(=O)n2C,6.72%
15,CCN(CC(=O)NCc1ccc(F)cc1)C(=O)/C=C/c1ccc(OC)cc1,-48%
16,Cc1ccc(CCNC(=O)CN(C)S(=O)(=O)c2ccc3c(c2)c(=O)n(C)c(=O)n3C)cc1,-11.7%
17,CCCN1CCN(C(=O)C2CCN(c3nnc(C)c4c(C)n(-c5ccc(C)cc5)nc34)CC2)CC1,-32.3%
18,Cc1ccc(S(=O)(=O)N2CCN(C(=O)c3cc(S(=O)(=O)N(C)C)ccc3N3CCCC3)CC2)cc1,-11.1%
